Measured values from PubChem BioAssay AID624255 (Broad Institute, 2012).
Screen size: about 77,000 compounds; about 4,600 (6%) were called active. About 1% were inconclusive and are not listed.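 The calls were made as follows: active = mean inhibition above about 93%, with at least 55% of replicates each passing it (limit read from the data, passing the limit was not always enough); inconclusive = only one of those two conditions holds; inactive = neither condition holds.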 The list comes from a sample in which actives are over-represented; it also holds similar structures and randomly drawn compounds.

Assay: T. cruzi intracellular proliferation inhibitors, primary screen, cell-based, beta-gal Tulahuen parasites, NIH3T3 host, luminescence (AID 624255)
Conditions: T. cruzi beta-gal in NIH3T3, GalScreen luminescence, 90 h; at 8.34 µM; stronger effect = higher value

Row | SMILES | inhibition
1 | Cc1noc(C)c1NC(=O)N(C)C[C@H]1OCCCC[C@H](C)Oc2ccc(NC(=O)Nc3ccc4c(c3)OCO4)cc2C(=O)N([C@H](C)CO)C[C@@H]1C | 17.1% (inactive)
2 | C[C@@H]1CN([C@@H](C)CO)S(=O)(=O)c2ccc(C#CCN(C)C)cc2O[C@H]1CN(C)C(=O)C1CC1 | 94.7% (active)
3 | COc1cccc(S(=O)(=O)N[C@H]2CC[C@H](CCN)O[C@H]2CO)c1 | -31.7% (inactive)
4 | C[C@H]1CN([C@@H](C)CO)C(=O)c2cc(C#Cc3ccc(F)cc3)cnc2O[C@@H]1CN(C)C(=O)Nc1ccc(F)cc1 | 25% (inactive)
5 | CN1c2ccc(-c3ccccc3)cc2[C@@H]2[C@@H](CCN2C(=O)c2ccccc2F)[C@@H]1CO | 83.7% (inactive)
6 | COc1ccccc1S(=O)(=O)Nc1ccc2c(c1)C(=O)N(C)C[C@H](OC)[C@H](C)CN[C@H](C)CO2 | 9.95% (inactive)
7 | CCCC#Cc1cnc2c(c1)C(=O)N([C@H](C)CO)C[C@@H](C)[C@@H](CN(C)C(=O)Nc1ccccc1F)O2 | 11.2% (inactive)
8 | C[C@@H]1CN([C@@H](C)CO)C(=O)c2cc(NS(=O)(=O)c3cn(C)cn3)ccc2O[C@@H](C)CCCCO[C@H]1CN(C)S(=O)(=O)c1cn(C)cn1 | -14.8% (inactive)
9 | CN1C(=O)c2cc(NC(=O)NC3CCCC3)ccc2OC[C@@H]2O[C@@H](CC(=O)O)CC[C@H]21 | -32.1% (inactive)
10 | CN1CCN(C(=O)C[C@@H]2C[C@@H]3c4cc(NC(=O)c5ccc6c(c5)OCO6)ccc4O[C@@H]3[C@H](CO)O2)CC1 | 8.43% (inactive)
11 | O=C(c1cccnc1)N1C[C@H]2[C@@H](c3ccccc31)[C@@H](CO)N2C(=O)Nc1ccccc1F | -1.74% (inactive)
12 | CCCNC(=O)C[C@H]1C[C@@H]2c3cc(NS(=O)(=O)c4cccc(OC)c4)ccc3O[C@@H]2[C@@H](CO)O1 | -11.6% (inactive)
13 | COc1cccc(NC(=O)N(C)C[C@H]2OCc3ccccc3-c3ccccc3C(=O)N([C@H](C)CO)C[C@@H]2C)c1 | -8.4% (inactive)
14 | CO[C@@H]1CN(C)C(=O)c2ccc(NC(=O)c3ccc(F)cc3)cc2OC[C@H](C)NC[C@@H]1C | -9.72% (inactive)
15 | C[C@H]1CN([C@@H](C)CO)S(=O)(=O)c2ccc(C#Cc3cccc(F)c3)cc2O[C@@H]1CN(C)S(=O)(=O)c1cn(C)cn1 | 102% (active)
16 | C[C@H](O)C#Cc1ccc2c(c1)O[C@@H](CN(C)CC1CCCC1)[C@H](C)CN([C@@H](C)CO)S2(=O)=O | 13.4% (inactive)
17 | Cc1cccc(-c2ccc([C@@H]3[C@H](CO)N4CCCCN(Cc5ccncc5)C[C@@H]34)cc2)c1 | 92% (inactive)
18 | COc1cccc(C(=O)Nc2ccc3c(c2)C(=O)N(C)[C@@H]2CC[C@H](CC(=O)NCC4CC4)O[C@@H]2CO3)c1 | 22.9% (inactive)
19 | CO[C@@H]1CC[C@@H]2CCOc3ccc(C#N)cc3C(=O)N(C)C[C@@H](OC)[C@@H](C)C(=O)N(C)C[C@H]1O2 | 26.1% (inactive)
20 | OC[C@H]1[C@@H](c2ccc(/C=C/c3ccccc3)cc2)[C@H]2CN(Cc3cccnc3)CCCCN21 | 23.4% (inactive)
21 | CN1C(=O)c2cc(NC(=O)Cc3cccs3)ccc2OC[C@@H]2O[C@@H](CC(=O)N[C@@H]3CCN(Cc4ccccc4)C3)CC[C@H]21 | 50.2% (inactive)
22 | OC[C@H]1[C@H](c2ccc(-c3cccc(F)c3)cc2)[C@@H]2CN(Cc3cncnc3)CCCCN12 | 107% (active)
23 | C[C@@H]1CCCCO[C@H](CN(C)S(=O)(=O)c2ccc(Cl)cc2)[C@H](C)CN([C@@H](C)CO)C(=O)c2cc(NS(=O)(=O)c3cccs3)ccc2O1 | 110% (active)

Row | SMILES | inhibition
24 | CCCNC(=O)C[C@@H]1CC[C@@H]2[C@H](COc3ccc(NC(=O)C4CCOCC4)cc3C(=O)N2C)O1 | 47.3% (inactive)
25 | O=C(CCN1CCCCC1)NCC[C@H]1CC[C@@H](NC(=O)C2CCOCC2)[C@H](CO)O1 | 26.2% (inactive)
26 | C[C@@H]1CCCCO[C@H](CN(C)C)[C@H](C)CN([C@@H](C)CO)C(=O)c2cc(NC(=O)Cc3ccccc3)ccc2O1 | -33.2% (inactive)
27 | C[C@@H]1CN([C@@H](C)CO)C(=O)c2c(c3ccccc3n2C)-c2ccccc2CO[C@@H]1CN(C)S(=O)(=O)c1ccc(F)cc1 | -18% (inactive)
28 | CNC(=O)C[C@H]1CC[C@@H]2[C@H](COc3ccc(NC(=O)C(C)C)cc3C(=O)N2C)O1 | -65% (inactive)
29 | Cc1noc(C)c1NC(=O)N(C)C[C@@H]1OCCCC[C@H](C)Oc2ccc(NS(=O)(=O)c3c(C)noc3C)cc2C(=O)N([C@@H](C)CO)C[C@@H]1C | -9.2% (inactive)
30 | O=C(C[C@H]1CC[C@@H]2[C@H](COC[C@@H](O)CN2C(=O)Nc2cccc(F)c2)O1)NCc1ccccc1F | -36.9% (inactive)
31 | N#C[C@@H]1[C@@H](c2ccc(C#Cc3cccc(F)c3)cc2)[C@H](CO)N1C(=O)C1CCOCC1 | 83.9% (inactive)
32 | Cn1cnc(CCNC(=O)C[C@H]2CC[C@H]3[C@@H](COC[C@@H](O)CN3C(=O)Nc3ccc(C(F)(F)F)cc3)O2)c1 | 28.4% (inactive)
33 | O=C(Nc1ccccc1)N[C@H]1CC[C@H](CCNC(=O)c2ccccc2F)O[C@H]1CO | 22.8% (inactive)
34 | CC(C)NC(=O)N(C)C[C@H]1OCCCC[C@H](C)Oc2ccc(NS(=O)(=O)c3ccc(Cl)cc3)cc2C(=O)N([C@@H](C)CO)C[C@H]1C | -6.73% (inactive)
35 | CC(C)NC(=O)Nc1ccc2c(c1)C(=O)N([C@H](C)CO)C[C@H](C)[C@H](CN(C)C(=O)Nc1ccc(C(F)(F)F)cc1)OCCCC[C@@H](C)O2 | 104% (active)
36 | O=S(=O)(Cc1ccccc1)N1CCCCN2[C@@H](CO)[C@H](c3ccc(-c4cccnc4)cc3)[C@@H]2C1 | 106% (active)
37 | C[C@@H]1CCCCO[C@H](CN(C)S(=O)(=O)c2ccccc2)[C@@H](C)CN([C@@H](C)CO)C(=O)c2cc(NS(=O)(=O)c3ccccc3)ccc2O1 | 78.8% (inactive)
38 | C[C@@H]1CCCCO[C@H](CN(C)C(=O)c2ccccc2)[C@H](C)CN([C@H](C)CO)C(=O)c2cc(N(C)C)ccc2O1 | 91.3% (inactive)
39 | Cc1ccc(S(=O)(=O)N(C)C[C@@H]2OCCCC[C@@H](C)Oc3ccc(NC(=O)C4CCCCC4)cc3C(=O)N([C@H](C)CO)C[C@H]2C)cc1 | 24% (inactive)
40 | CNC[C@H]1OCCCC[C@@H](C)Oc2ccc(NS(C)(=O)=O)cc2C(=O)N([C@@H](C)CO)C[C@H]1C | 61.9% (inactive)
41 | CCNC(=O)C[C@@H]1CC[C@H]2[C@@H](COc3ccc(NC(=O)NC(C)C)cc3C(=O)N2C)O1 | 39.8% (inactive)
42 | COc1ccc(C#Cc2ccc([C@H]3[C@@H](CO)N4CCCCN(C(=O)Nc5ccccc5)C[C@H]34)cc2)cc1 | 80.4% (inactive)
43 | COCC#Cc1ccc2c(c1)O[C@@H](CN(C)Cc1cccnc1)[C@@H](C)CN([C@H](C)CO)S2(=O)=O | 70% (inactive)
44 | Cc1ccc(S(=O)(=O)Nc2ccc3c(c2)C(=O)N([C@H](C)CO)C[C@@H](C)[C@H](CN(C)Cc2ccccc2)OCCCC[C@H](C)O3)cc1 | 85.7% (inactive)
45 | Cc1ccc(S(=O)(=O)N(C)C[C@@H]2Oc3ncc(-c4cc5ccccc5o4)cc3C(=O)N([C@H](C)CO)C[C@@H]2C)cc1 | 117% (active)
46 | Cc1ccc(S(=O)(=O)Nc2ccc3c(c2)C(=O)N([C@H](C)CO)C[C@@H](C)[C@H](CN(C)S(=O)(=O)c2ccc(C)cc2)OCCCC[C@@H](C)O3)cc1 | 89.1% (inactive)

Row | SMILES | inhibition
47 | CCCN(C)C[C@@H]1Oc2cc(C#CCc3ccccc3)ccc2S(=O)(=O)N([C@H](C)CO)C[C@@H]1C | 80.1% (inactive)
48 | COc1cccc(-c2ccc3c(c2)[C@@H]2[C@@H](CCN2S(=O)(=O)C2=NC(C)C=N2)[C@@H](CO)N3C)c1 (stereo partly specified) | 6.92% (inactive)
49 | COc1ccccc1C#Cc1ccc([C@H]2[C@H](CO)N3CCCCN(C(=O)C4CCC4)C[C@@H]23)cc1 | 109% (active)
50 | CC(C)C#Cc1ccc([C@H]2[C@H](CO)N3CCCCN(C(=O)NC(C)C)C[C@@H]23)cc1 | 104% (active)
51 | CN(C)CCCNC(=O)C[C@H]1CC[C@H]2[C@@H](COC[C@H](O)CN2C(=O)c2ccncc2)O1 | -84.6% (inactive)
52 | CCC(=O)Nc1ccc2c(c1)C(=O)N(C)[C@@H]1CC[C@@H](CC(=O)N[C@@H](C)c3ccccc3)O[C@@H]1CO2 | 29.7% (inactive)
53 | CC(C)NC(=O)N1C[C@H]2[C@@H](c3ccccc31)[C@H](CO)N2C(=O)c1ccccc1F | -21.6% (inactive)
54 | COc1ccc(S(=O)(=O)N2C[C@@H](O)COC[C@H]3O[C@H](CC(=O)N[C@H]4CCN(Cc5ccccc5)C4)CC[C@@H]32)cc1 | 77.6% (inactive)
55 | Cc1noc(C)c1NC(=O)Nc1ccc2c(c1)C(=O)N([C@H](C)CO)C[C@@H](C)[C@@H](CN(C)S(=O)(=O)c1ccc(Cl)cc1)OCCCC[C@H](C)O2 | 55.2% (inactive)
56 | COCC(=O)N1CCCCN2[C@H](C1)[C@@H](c1ccc(-c3ccccc3)cc1)[C@@H]2CO | 53.8% (inactive)
57 | Cc1ccc(-c2cnc3c(c2)C(=O)N([C@@H](C)CO)C[C@@H](C)[C@H](CN(C)Cc2ccccc2F)O3)cc1 | 111% (active)
58 | COCC(=O)N1C[C@H]2[C@@H](c3ccccc31)[C@@H](CO)N2Cc1ccccc1 | -14.2% (inactive)
59 | C[C@@H]1CN([C@@H](C)CO)S(=O)(=O)c2ccc(-c3ccncc3)cc2O[C@@H]1CN(C)C(=O)C1CCC1 | 76.2% (inactive)
60 | CCCC#Cc1ccc2c(c1)O[C@@H](CN(C)C(=O)c1ccccc1F)[C@H](C)CN([C@H](C)CO)S2(=O)=O | 97.6% (active)
61 | C[C@@H]1CCCCO[C@@H](CN(C)CC2CCCCC2)[C@H](C)CN([C@H](C)CO)C(=O)c2cc(NC(=O)C3CCCCC3)ccc2O1 | 51.3% (inactive)
62 | C[C@H]1CCCCO[C@H](CN(C)S(=O)(=O)c2ccc(Cl)cc2)[C@@H](C)CN([C@@H](C)CO)C(=O)c2cc(NC(=O)Nc3ccc4c(c3)OCO4)ccc2O1 | 105% (active)
63 | C[C@@H]1CN([C@@H](C)CO)C(=O)c2cc(NC(=O)Nc3ccc4c(c3)OCO4)ccc2O[C@@H](C)CCCCO[C@@H]1CN(C)C(=O)Nc1ccc2c(c1)OCO2 | -7.76% (inactive)
64 | C[C@H](CO)N1C[C@H](C)[C@@H](CN(C)S(=O)(=O)c2ccc(F)cc2)Oc2cc(C3=CCCC3)ccc2S1(=O)=O | 114% (active)
65 | C[C@@H]1CCCCO[C@@H](CN(C)S(C)(=O)=O)[C@H](C)CN([C@@H](C)CO)C(=O)c2cc(NS(=O)(=O)c3cccs3)ccc2O1 | -8.12% (inactive)
66 | COc1ccc(S(=O)(=O)N(C)C[C@@H]2OCCCC[C@@H](C)Oc3ccc(N(C)C)cc3C(=O)N([C@@H](C)CO)C[C@@H]2C)cc1 | 46.8% (inactive)
67 | O=C(C1CCC1)N1CCCCN2[C@H](CO)[C@H](c3ccc(-c4cccc(F)c4)cc3)[C@H]2C1 | 94.1% (inactive)
68 | C[C@@H]1CN([C@@H](C)CO)S(=O)(=O)c2ccc(C3=CCCCC3)cc2O[C@@H]1CN(C)Cc1cccc(C(=O)O)c1 | 24% (inactive)
